Experimental data: PubChem BioAssay (Tox21)
Inconclusive results are not listed. A call without a number means that no potency is given here. Calls of active or inactive are those of the source. The call rests on the fitted dose curve; in most records, active means well fitted inhibition curve with a large enough effect in the repeat runs; inconclusive means weak or mixed curves; inactive means no such curve, though single readings can be large or run the other way.

Each molecule was assayed against Cytochrome P450 1A2 (Homo sapiens) (UniProt P05177) (assay: Cytochrome P450 Family 1 Subfamily A Member 2 (CYP1A2) small molecule antagonists: luciferase reporter qHTS assay (AID 1671199; further: nearly all actives have a fitted effect of over 50% in size)). Settings: P450-Glo CYP1A2 enzyme, luciferin luminescence, 1 h; series mostly up to 115 µM.
From the text: National Center for Advancing Translational Sciences [NCATS]
U.S. Environmental Protection Agency [EPA]
National Institutes of Environmental Health Sciences [NIEHS]
National Toxicology Program [NTP]
U.S. Food and Drug Administration [FDA]
Cytochrome P450 (CYP) enzymes are membrane-bound hemeproteins that play a key role in metabolism of drugs and xenobiotics. Evaluation of the effect of chemicals on CYP isozymes is useful to minimize the adverse drug reactions and toxicities in drug development process. Tox21 chemicals were tested for their effect on CYP enzyme activities by using P450-Glo (TM) screening systems (Promega Corporation, Madison, WI). These systems provide a luminescent method containing proluciferin substrates and are converted to luciferin products by CYP isozymes. The luciferin products formed are detected with a luciferin detection reagent, and the amount of light produced is proportional to CYP activity. P450-Glo (TM) CYP1A2 screening system (Catalog. No. V9770) was used to detect the compounds that interfere in CYP1A2 activity. The positive control compound used for CYP1A2 assay is furafylline (Sigma-Aldrich, St. Louis, MO).
Tox21 Assay Protocol Summary:
Two ul of enzyme-substrate mix was dispensed into medium binding white/solid 1536-well plates (Greiner Bio-One North America Inc., Monroe, NC) using a BioRaptr Flying Reagent Dispenser (FRD, Beckman Coulter, Brea, CA). Compounds dissolved in DMSO and positive control (furafyllline) were transferred to the assay plates at 23 nl using a Pintool station (Wako, San Diego, CA). The assay plates were incubated at room temperature for 10 min. Then 2 ul of NADPH regeneration solution was added to each well of the assay plates using an FRD and incubated at room temperature for 1 h. The reaction was stopped by adding 4 ul of detection reagent using an FRD and after 20 min incubation at room temperature the luminescence signal was measured using a ViewLux plate reader (Perkin Elmer, Shelton, CT). Data were expressed as relative luminescence units.
Potency means the concentration at half of the fitted maximal effect.

Chain of Cytochrome P450 1A2 (Homo sapiens) (P05177 whole entry, looked up): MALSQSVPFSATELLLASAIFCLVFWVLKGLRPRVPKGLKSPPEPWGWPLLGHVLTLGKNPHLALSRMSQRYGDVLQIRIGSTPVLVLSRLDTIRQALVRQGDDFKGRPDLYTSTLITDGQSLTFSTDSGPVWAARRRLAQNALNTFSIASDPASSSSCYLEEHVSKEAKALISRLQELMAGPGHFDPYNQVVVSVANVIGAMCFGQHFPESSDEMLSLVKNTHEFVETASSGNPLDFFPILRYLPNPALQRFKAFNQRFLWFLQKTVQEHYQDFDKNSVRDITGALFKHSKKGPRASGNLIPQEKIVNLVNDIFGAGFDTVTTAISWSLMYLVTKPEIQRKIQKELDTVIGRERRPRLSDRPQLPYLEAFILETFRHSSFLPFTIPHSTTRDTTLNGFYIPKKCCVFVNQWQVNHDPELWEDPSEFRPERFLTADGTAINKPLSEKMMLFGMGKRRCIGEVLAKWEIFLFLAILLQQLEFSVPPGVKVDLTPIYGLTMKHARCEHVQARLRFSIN

| Structure (SMILES) | Potency |
| --- | --- |
| O=CCCl | inactive |
| C/C=C/CC#N | 36.4 µM (active) |
| CC(Cc1ccccc1)NCCn1cnc2c1c(=O)n(C)c(=O)n2C (stereo not given) | inactive |
| CCCOC(=O)Cc1ccc(OCC(=O)N(CC)CC)c(OC)c1 | inactive |
| COc1cc(CCN)cc(OC)c1OC | 38.7 µM (active) |
| CCC(C(N)=O)N1CCCC1=O (stereo not given) | inactive |
| CCN1CCCC1CNC(=O)C(O)(c1ccccc1)c1ccccc1 (stereo not given) | inactive |
| O=C(Cl)c1ccccc1 | inactive |
| CNC(=O)NC(O)C(Cl)(Cl)Cl (stereo not given) | inactive |
| Clc1nc(Cl)nc(Nc2ccccc2Cl)n1 | inactive |
| NC(=O)OCCCc1ccccc1 | 21.9 µM (active) |
| CCCN1CCC[C@@H]2Cc3nc(N)ncc3C[C@H]21 | inactive |
| BrCCc1ccccc1 | inactive |
| COc1ccccc1OC | inactive |
| NC1(c2ccccc2)CCCCC1 | inactive |
| CC(C)NCC(O)c1ccc([N+](=O)[O-])cc1 (stereo not given) | inactive |
| CCCN1CCC[C@@H]2Cc3[nH]ncc3C[C@H]21 | inactive |
| O=C(CCl)NCO | inactive |
| CCNc1nc(NCC)nc(SC)n1 | 10 µM (active) |
| N=C(N)[Se] | inactive |

| Structure (SMILES) | Potency |
| --- | --- |
| CC1N=C(N)OC1c1ccccc1 (stereo not given) | inactive |
| ClCCCCl | 23.9 µM (active) |
| CC(C)(O)C(Cl)(Cl)Cl | inactive |
| CC(C)[C@]12CC(=O)[C@H](C)[C@H]1C2 | inactive |
| C1CN2CCC1CC2 | inactive |
| CC(C)C(C)(N)C#N (stereo not given) | inactive |
| N[C@@H](Cc1ccc(Oc2cc(I)c(O)c(I)c2)c(I)c1)C(=O)O | inactive |
| CCc1ccc(C2CCNCC2)cc1 | inactive |
| CCN[C@@H](C)Cc1ccccc1 | inactive |
| CC(C)(C)c1cc(O)ccc1O | 39.9 µM (active) |
| C=CC=O | inactive |
| COc1cccc(C=O)c1 | 39.9 µM (active) |
| C=CCN1CC[C@]23CCCC[C@H]2[C@H]1Cc1ccc(O)cc13 | inactive |
| COc1ccc2c(C(=O)c3ccc(Cl)cc3)c(C)n(CC(=O)O)c2c1 | inactive |
| CCOC(=O)Nc1cccc(OC(=O)Nc2ccccc2)c1 | 12.6 µM (active) |
| CCOC(=O)C(SP(=S)(OC)OC)c1ccccc1 (stereo not given) | 3.17 µM (active) |
| COP(=O)(O)OC | 32.8 µM (active) |
| CC1=C2[C@H]3OC(=O)[C@@H](C)[C@@H]3CC[C@@]2(C)C=CC1=O | inactive |
| COc1cccc([C@@]2(O)CCCC[C@@H]2CN(C)C)c1 | inactive |
| CNC(=O)Oc1ccccc1C(C)C | 35.6 µM (active) |
